In PubChem BioAssay AID504332 (National Center for Advancing Translational Sciences (NCATS), 2011):
The campaign covered roughly 350,000 compounds. About 31,000 (8.9%) were called active. Inconclusive results (about 15%) are left out. The sample as a whole holds a higher share of actives than the screen did. A number with no mark means an inactive call. Calls come from the whole dose curve; as a rule, active = well fitted inhibition curve with a large enough effect; inconclusive = small, poorly fitted or top-dose-only effect; inactive = no such curve, though single readings can be large or run the other way.

Each compound was assayed against Histone-lysine N-methyltransferase EHMT2 (Homo sapiens) (UniProt Q96KQ7) (assay: qHTS Assay for Inhibitors of Histone Lysine Methyltransferase G9a). Details: G9a H3K9 monomethylation, AlphaScreen, 2 h; series mostly up to 59 µM; activity, negative = inhibition: at the top concentration.
Chain of Histone-lysine N-methyltransferase EHMT2 (Homo sapiens) (Q96KQ7 913-1193 limits assumed): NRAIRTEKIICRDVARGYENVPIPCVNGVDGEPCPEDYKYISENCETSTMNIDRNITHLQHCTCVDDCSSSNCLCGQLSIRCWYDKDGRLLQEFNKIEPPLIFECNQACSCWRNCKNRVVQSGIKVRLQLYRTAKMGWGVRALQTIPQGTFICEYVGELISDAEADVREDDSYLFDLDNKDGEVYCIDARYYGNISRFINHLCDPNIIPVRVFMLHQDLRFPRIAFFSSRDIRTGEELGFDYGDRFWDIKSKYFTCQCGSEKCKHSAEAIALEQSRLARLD
In short: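 Signal arises when biotinylated H3K9 peptide, once monomethylated, bridges streptavidin donor and antibody-captured acceptor beads. Enzyme at 20 nM was preincubated 15 min with test compounds; peptide 500 nM and SAM 20 uM then reacted for 2 h.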
% is set by controls: 0 for no effect and ±100 for the full control effect; potency is the fitted concentration of half-maximal effect.
Note: nearly all actives have a fitted effect of over 75% in size.

Structure (SMILES)	activity, negative = inhibition	Potency
CC(C)c1ccc(C(=O)NCCCc2ccccc2)cc1	68.5%	–
CCCCn1c(SCC(=O)N2CCCC2=O)nc2cc(S(N)(=O)=O)ccc21	76.1% [at 2.33 µM]	–
Cc1ccc(CN2C(=O)SC(Nc3ccccc3)C2=O)cc1 (centres undefined)	1.21%	–
Clc1ccccc1-c1cc(COc2ccc3ccccc3c2)no1	22%	–
O=C(Nc1cccc(C(=O)NC2CC2)c1)c1ccc(F)c(S(=O)(=O)N2CCOCC2)c1	11.8% [at 0.501 µM]	–
Cc1ccccc1NC(=O)C(C)OC(=O)CCC(=O)N(CC(C)C)c1c(N)n(CC(C)C)c(=O)[nH]c1=O (centres undefined)	-28.5%	–
NC(=NC(=O)c1ccccc1)N1CCOCC1	3.07%	–
COc1cccc(CNC(=O)Cn2c(=O)c3cccn3c3ccc(F)cc32)c1OC	10.8%	–
CC(C)(CNC(=O)CNC(=O)C1CCCCC1)N1CCOCC1	-2.59% [at 12.7 µM]	–
CC(C)CC(=O)NC(=S)NNC(=O)c1cccc([N+](=O)[O-])c1	–	22.4 µM (active)
Cc1ccc(NC(=S)N(Cc2ccco2)C(C)c2cccs2)cc1 (centres undefined)	18.1%	–
Cc1ccc(-c2cn3cc(C)ccc3n2)cc1	-0.22%	–
CCOCCn1c(-c2ccccc2)nc2ccccc21	17.2% [at 102 µM]	–
O=C(NCCCN1CCOCC1)c1ccc([N+](=O)[O-])cc1[N+](=O)[O-]	-1.45%	–
COCCn1c(C)cc(C(=O)CSc2nnc(C3CC3)n2C2CC2)c1C	-12.5% [at 12.7 µM]	–
COc1ccc(S(=O)(=O)N2CCOCC2)cc1NC(=O)Cc1c(F)cccc1Cl	17.5% [at 12.7 µM]	–
O=C(NNC(=O)c1cccc(S(=O)(=O)Nc2ccc(Cl)cc2)c1)c1ccc(=O)[nH]c1	17.2% [at 12.7 µM]	–
Cc1ccc(C2=N/C(=C\c3ccc(OS(=O)(=O)c4ccc(C)cc4)cc3)C(=O)O2)cc1	19.5%	–
Cc1ccc(S(=O)(=O)N2CCN(C(=O)c3ccc(-n4cncn4)c([N+](=O)[O-])c3)CC2)cc1	-0.498% [at 12.7 µM]	–
O=c1[nH][nH]c(=O)c2cc(N3CCCC3)ccc12	-1.28% [at 102 µM]	–
CC(=O)N1CCN(c2ccccc2NC(=S)NC(=O)c2cc3ccccc3o2)CC1	10.6% [at 102 µM]	–
O=C(CSc1ncc(-c2ccccc2)[nH]1)Nc1ccc(F)cc1F	-35.1%	–
Cc1ccc(Cl)cc1NC(=O)CCS(=O)(=O)c1ccc(Br)s1	-47.7%	–
CC(C)(C)NC(=O)COc1ccc(CNc2ccc3[nH]c(=O)[nH]c3c2)cc1	–	31.6 µM (active)
COc1ccc(-n2c(C)csc2=S)cc1	1.12%	–

Structure (SMILES)	activity, negative = inhibition	Potency
CCOCCCNc1nc(-c2ccccc2)nc2ccccc12	14.1% [at 102 µM]	–
CCc1nn(CC(=O)Nc2cc(C)cc(C)c2)c(=O)c2cc3sccc3n12	-17.4%	–
Cc1cc(C)cc(NC(=O)C(c2ccccc2)N2CCN(CC(=O)N3CCCC3)CC2)c1 (centres undefined)	–	50.1 µM (active)
Cc1c(Cl)cccc1NC(=O)C1CCCN(c2ncnc3onc(C)c23)C1 (centres undefined)	-4.63%	–
O=C(CS(=O)(=O)c1cccc2nsnc12)N1CCN(c2cccc(Cl)c2)CC1	4.58%	–
CCn1c(SCC(=O)Nc2nccs2)nnc1-c1ccncc1	-2.99% [at 12.7 µM]	–
Cc1cccc(C(CC(=O)NCC2(c3ccccc3)CCCC2)c2ccccc2)c1O (centres undefined)	1.08%	–
Cc1ccc(-c2nn(CCC(=O)Nc3ccc(OC(F)(F)F)cc3)c(=O)c3ccccc23)cc1	1.21%	–
COc1ccc(CNC(=O)COc2ccccc2C(=O)c2cnn(-c3ccccc3)c2)cc1OC	13.3% [at 12.7 µM]	–
C[N+](C)(C)CCNC(=O)c1c(O)c2c([nH]c1=O)CCCC2	–	10 µM (active)
CCC(C)Sc1nc2c(c(=O)[nH]c(=O)n2C)n1CC(O)COc1cccc2ccccc12 (centres undefined)	–	7.94 µM (active)
CCCCN(C)CCNC(=O)CSCc1ccc(C)cc1	–	3.55 µM (active)
CCOc1ccc(Nc2oc(/C=C/c3ccc(F)cc3)nc2C#N)cc1	-0.0635%	–
Cc1ccc(Cl)cc1NC(=O)NC1COc2ccccc2C1 (centres undefined)	0.91%	–
Clc1ccc(CN2CCCCCC2)cc1Cl	–	22.4 µM (active)
Cc1cc(F)ccc1NS(=O)(=O)c1ccc(-n2cccn2)cc1	-7.8%	–
Cc1ccc(Nc2nc(CSc3nnc(-c4ccncc4)n3-c3ccccc3C)cs2)cc1	–	44.7 µM (active)
CN1CN(C)c2ccc([N+](=O)[O-])c3cccc1c23	–	50.1 µM (active)
CCOC(=O)N1CCN(Cc2nc3ccc([N+](=O)[O-])cc3c(=O)n2-c2cccc(OC)c2)CC1	–	39.8 µM (active)
CCN(CC)c1ccc(NC(=O)C2CCC(CNc3c(N4CCCC4)c(=O)c3=O)CC2)c(C)c1 (centres undefined)	–	39.8 µM (active)
COc1ccc(N(CCC(=O)NCCc2ccccc2)S(=O)(=O)c2ccc(C)cc2C)cc1	12.2% [at 12.7 µM]	–
COc1ccccc1C(=O)NNC(=O)CCN1C(=O)/C(=C\c2ccccc2)SC1=S	-11.8% [at 102 µM]	–
CN1CCN(NC(=O)Nc2ccc(Br)cc2)CC1	10.4% [at 102 µM]	–
CC(C)Cn1c(N)c(C(=O)COC(=O)C2CCCN2C(=O)c2cccs2)c(=O)n(C)c1=O (centres undefined)	-29%	–
NC(=S)c1ccc(C(N)=S)o1	–	44.7 µM (active)

Structure (SMILES)	activity, negative = inhibition	Potency
O=c1oc2ccccc2cc1-c1csc(Nc2ccc(O)cc2)n1	–	12.6 µM (active)
CC1CC(C)CN(C(=O)COC(=O)c2ccc3ncsc3c2)C1 (centres undefined)	-10.9% [at 12.7 µM]	–
Cc1ccc(S(=O)(=O)n2nc(C)c(S(=O)(=O)N3CCCCCC3)c2C)cc1	6.64%	–
O=C(NCC1CCCO1)c1ccc(S(=O)(=O)Nc2ccc(F)cc2)cc1 (centres undefined)	-38.7% [at 102 µM]	–
Cc1cccc(NC(=O)Cn2cc(S(=O)(=O)Cc3ccccc3Cl)c3ccccc32)c1	0.568%	–
Cc1ccc(C(=O)NNC(=O)c2ccc3c(c2)OCCO3)cc1	8.51% [at 2.33 µM]	–
Cc1ccc2nc(-c3ccc(NC(=O)CN(C)S(=O)(=O)c4ccccc4)cc3)sc2c1	2.87% [at 102 µM]	–
Cc1ccc(CCCOC(=O)C[N+]2(C)CCCC2)cc1	–	15.8 µM (active)
CCC(c1nnnn1Cc1ccccc1)N(Cc1cc2cc(OC)ccc2[nH]c1=O)CC1CCCO1 (centres undefined)	-31.1% [at 12.7 µM]	–
COc1ccc(-c2nc(CN3CCC(C(=O)NCc4ccccc4)CC3)c(C)o2)cc1OC	3.45%	–
Cc1cccc(-c2nnc(SCC(=O)N3CCCc4ccccc43)o2)c1	15.9%	–
CSc1cccc(NC(=O)CN2C(=O)CCc3cc(S(=O)(=O)N4CCCCC4)ccc32)c1	-38.2%	–
COc1cc(C2C(C(=O)c3ccc(C)o3)=C(O)C(=O)N2Cc2cccnc2)ccc1O (centres undefined)	-13.2%	–
CCn1c(SCC(=O)NCC2CCCO2)nc2ccccc21 (centres undefined)	19.8% [at 12.7 µM]	–
NC(=O)c1ccsc1NC(=O)COC(=O)Cc1n[nH]c(=O)c2ccccc12	1.16% [at 0.501 µM]	–
CCc1ccccc1NC(=O)CSc1nnc(-c2ccccc2)c(-c2ccccc2)n1	-39.3%	–
CCc1ccc(NC(=O)CN2C(=O)CCSc3ccc(S(=O)(=O)N4CCCC4)cc32)cc1	4.57%	–
CCOc1ccccc1CNCc1c(C(=O)O)c(C)n(Cc2ccc(C)cc2)c1C	-1.87%	–
C/C(Cc1ccccc1)=N\NC(=O)CNC(=O)c1cccc(Br)c1	-2.2%	–
CC1CCC2(CC1)N=C(c1ccccc1)C(=O)N2CC(=O)Nc1ccc(F)c(Cl)c1 (centres undefined)	7.11%	–
CNS(=O)(=O)c1ccc(C(=O)NCC(=O)NCCc2ccc3c(c2)OCCO3)cc1	-2.43% [at 12.7 µM]	–
CC(=O)c1cccc(NC(=S)N2CCN(S(C)(=O)=O)CC2)c1	–	44.7 µM (active)
O=C(CC1Nc2ccccc2NC1=O)Nc1ccccc1NC(=O)CC1Nc2ccccc2NC1=O (centres undefined)	-46.1% [at 102 µM]	–
COc1ccc(C(=O)NC(=S)NC2CCCCC2)cc1	–	39.8 µM (active)
CC(=O)c1ccc(NC(=O)Nc2ccc([N+](=O)[O-])cc2C)cc1	15.9%	–

Structure (SMILES)	activity, negative = inhibition	Potency
CCOc1ccc2nc(N3CCCC(C(=O)Nc4cc(C)ccc4C)C3)sc2c1 (centres undefined)	-27.6%	–
COc1ccc(S(=O)(=O)Nc2cc3c(C(=O)OC(C)C)c(C)oc3c3ccccc23)cc1	-0.639%	–
Cc1ccc2c(=O)c(C(=O)c3cccc(Cl)c3)cn(CC(=O)NCc3ccccc3)c2n1	4.96%	–
CCCc1nnc(NC(=O)c2cccs2)s1	-0.387% [at 12.7 µM]	–
O=C(CP(=O)(c1ccccc1)c1ccccc1)N1CCOCC1	71.6% [at 102 µM]	–
Cc1c(NC(=O)C(C)Oc2cccc(Cl)c2)c(=O)n(-c2ccccc2)n1C (centres undefined)	-19.9% [at 102 µM]	–
Cc1cc(C(=O)OC(C)C(=O)Nc2cccc(S(=O)(=O)N3CCOCC3)c2)c(C)o1 (centres undefined)	-16.9% [at 102 µM]	–
COc1ccc(NC(=O)CCCC(=O)c2ccccc2)cc1	23.7% [at 102 µM]	–
Cc1ccc(C2CCN(C(=O)c3cnn(-c4ccccc4Cl)c3C3CCN(C(=O)OC(C)(C)C)CC3)C2)cc1 (centres undefined)	-43.6%	–
OCC[C@H]1C[C@H](O)[C@@H](O)[C@]2(CCc3ccccc3O2)O1	7.67% [at 2.33 µM]	–
O=C(Nc1ncc([N+](=O)[O-])s1)C1COc2ccccc2O1 (centres undefined)	-2.98% [at 12.7 µM]	–
Cn1c(SCC(=O)N2CCOCC2)nnc1-c1ccc2ncccc2c1	-12.7%	–
CCOC(=O)c1sc(NC(=O)CSc2nnc(-c3ccco3)o2)c(C(=O)OCC)c1C	-13.7%	–
N#Cc1ccccc1S(=O)(=O)N1CCN(Cc2c(O)ccc3ccccc23)CC1	-0.103% [at 2.33 µM]	–
COc1ccccc1CN1CCC(CNC(=O)c2cnn(-c3ccccc3Cl)c2C2CCN(C(=O)OC(C)(C)C)CC2)CC1	-8.35%	–
CSC1=N/C(=C\C=C\c2cccs2)C(=O)S1	–	7.94 µM (active)
CCCCn1c(N)c(N(CC(C)C)C(=O)c2ccc(-n3c(C)ccc3C)cc2)c(=O)[nH]c1=O	–	56.2 µM (active)
Cc1ccc(NC(=O)C(c2ccccc2)N2CCN(C(=O)c3ccco3)CC2)cc1 (centres undefined)	-37.3% [at 12.7 µM]	–
CCCCN(C(=O)c1ccc(S(=O)(=O)N2CCOCC2)cc1)C1CCS(=O)(=O)C1 (centres undefined)	4.15% [at 0.501 µM]	–
COc1cc(NC(=O)c2cccnc2SC)cc(OC)c1	1.95% [at 102 µM]	–
Cc1ccc(F)cc1NC(=O)c1ccc2c(c1)OCO2	-5.61% [at 12.7 µM]	–
COc1cccc(-n2cc(C(=O)O)c3ccccc3c2=O)c1	-46.3% [at 102 µM]	–
COc1ccc(C(C(O)C(=O)c2c[nH]c3ccccc23)N2CCN(c3ccccc3)CC2)cc1 (centres undefined)	–	25.1 µM (active)
Cc1nc2nc3c(cn2n1)C(=O)CC(c1ccccc1)C3 (centres undefined)	–	56.2 µM (active)
